The record followed here is PubChem BioAssay (Tox21).

Experiment [1] in a line: qHTS assay to identify small molecule agonists of the hypoxia (HIF-1) signaling pathway - cell viability counter screen (AID 1224844; calls by dose curve; also: nearly all actives have a fitted effect of over 50% in size). The method, boiled down:
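Luminescent ATP content (CellTiter-Glo, 30 min, room temperature) served as the viability measure in HRE-bla ME-180 cells exposed to compounds for 17 hrs in low-serum medium (0.5% dialyzed FBS).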

The nature of experiment [2]: qHTS assay to identify small molecule agonists of H2AX (AID 1224845; active = well fitted activation curve with a large enough effect in the signal ratio in the repeat runs, not every such curve was filed as active; the % refers to the signal ratio). The method, boiled down:
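Wild-type CHO-K1 cells plated overnight, then exposed 3 hr at 37C to compounds at 15 concentrations (0.76% DMSO). Lysed, then HTRF anti-pH2AX(S139)-cryptate/anti-H2AX-d2 detection after 24 hr at room temperature; emissions 665 and 620 nm.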

A short description of experiment [3]: qHTS assay to identify small molecule agonists of the hypoxia (HIF-1) signaling pathway (AID 1224846; active = well fitted activation curve with a large enough effect in the signal ratio in the repeat runs, not every such curve was filed as active; the % refers to the signal ratio). The method, boiled down:
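Measured by blue/green FRET after loading CCF4-AM: beta-lactamase expressed from a hypoxia response element in ME-180 cells. Test agents were delivered in DMSO and left 17 hrs; cells had been plated 5 hrs earlier in low-serum (0.5% dialyzed FBS) medium.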

A short description of experiment [4]: qHTS assay to identify small molecule agonists of H2AX - cell viability counter screen (AID 1224847; calls by dose curve; also: nearly all actives have a fitted effect of over 30% in size; also: potency is read from the fitted curve at half-maximal effect; as to activity change, negative = cytotoxicity: top concentration of the series differs between compounds). The method, boiled down:
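For this counter screen, overnight-attached CHO-K1 cells received test compounds (15 concentrations, 0.76% DMSO final); 3 hr later at 37C, CellTiter-Glo reagent was added and luminescence recorded after 30 min at room temperature.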

Experiment [5] is described as follows: qHTS assay to identify small molecule antagonists of the estrogen related receptor (ERR) signaling pathway from Tox21 library (AID 1224848). Also: nearly all actives have a fitted effect of over 50% in size. Also: potency is read from the fitted curve at half-maximal effect. The method, boiled down:
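Screening used an ERR reporter line supplied by NTP, exposed for 18 h at 37 C to library compounds delivered in DMSO. Signal was luciferase luminescence developed with ONE-Glo at room temperature for 30 min.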

Experiment [6] is described as follows: qHTS assay to identify small molecule agonists of the estrogen related receptor (ERR) signaling pathway from Tox21 library (AID 1224849; calls by dose curve; also: nearly all actives have a fitted effect of over 15% in size). Conditions: ERR reporter cell line, ONE-Glo luciferase, 18 h; at 92.4 µM (top of the series) unless noted. The method, boiled down:
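We plated ERR reporter cells, waited 6 h, added compounds in DMSO by pin tool and incubated them 18 h at 37 C. ONE-Glo was then added and luminescence read after 30 min.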

Experiment [7] is described as follows: qHTS RealTime-Glo MT Cell Viability Assay in HepG2 cells - 24 hour (AID 1224867). Also: nearly all actives have a fitted effect of over 50% in size. In a few lines:
(§1)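 HepG2 suspension premixed with RealTime-Glo reagents is plated at 600 cells per well and left 5 h at 37 C/5% CO2. Compounds in DMSO then go in, and bioluminescence reflecting viable cell number is recorded over 40 h.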

The nature of experiment [8]: qHTS RealTime-Glo MT Cell Viability Assay in HEK293 cells - 32 hour (AID 1224868). Also: top concentration of the series differs between compounds; nearly all actives have a fitted effect of over 50% in size. In a few lines:
(§2)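 Reads taken at 0, 8, 16, 24, 32 and 40 h from the same wells. HEK293 cells (600/well) carried RealTime-Glo reagents from seeding, with compound added after a 5 h settle at 37 C.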

Experiment [9] can be described thus: A CellTox Green Cytotoxicity Assay to monitor cytotoxicity in HEK293 cells - 0 hour (AID 1224869). Also: nearly all actives have a fitted effect of over 50% in size. The method, boiled down: (§3)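 Each value comes from one timepoint of a single continuous run in which HEK293 cells with CellTox Green were exposed to compound for up to 40 h at 37 C, dye fluorescence rising with cell death.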
A short description of experiment [10]: qHTS RealTime-Glo MT Cell Viability Assay in HepG2 cells - 40 hour (AID 1224870). Also: nearly all actives have a fitted effect of over 50% in size. The method, boiled down:
(§4)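 HepG2 cells mixed with RealTime-Glo MT reagents (NanoLuc plus cell-permeant prosubstrate) were seeded at 600 cells/well, incubated 5 h at 37 C/5% CO2, then pinned with compounds in DMSO; nonlytic luminescence tracked viability during 40 h treatment.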

Experiment [11] is described as follows: A CellTox Green Cytotoxicity Assay to monitor cytotoxicity in HEK293 cells - 40 hour (AID 1224871). Also: nearly all actives have a fitted effect of over 45% in size. In a few lines: as §3
A short description of experiment [12]: qHTS RealTime-Glo MT Cell Viability Assay in HEK293 cells - 16 hour (AID 1224872). The method, boiled down: as §2
Experiment [13] can be described thus: qHTS RealTime-Glo MT Cell Viability Assay in HepG2 cells - 8 hour (AID 1224873). Also: nearly all actives have a fitted effect of over 55% in size. The method, boiled down: as §4
Experiment [14] can be described thus: qHTS RealTime-Glo MT Cell Viability Assay in HEK293 cells - 40 hour (AID 1224874). Also: nearly all actives have a fitted effect of over 50% in size. Conditions: RealTime-Glo luminescence; max response: stronger effect = lower value. The method, boiled down: (§5)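 qHTS format; HEK293 cells with NanoLuc/prosubstrate reagent, 37 C/5% CO2 for 5 h pre-dosing; compounds 23 nL in DMSO; luminescence at each time point reflects viable cells.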

Experiment [15] is described as follows: A CellTox Green Cytotoxicity Assay to monitor cytotoxicity in HEK293 cells - 24 hour (AID 1224875). Also: nearly all actives have a fitted effect of over 45% in size. The method, boiled down:
as §3

Experiment [16] is described as follows: A CellTox Green Cytotoxicity Assay to monitor cytotoxicity in HepG2 cells - 16 hour (AID 1224876). Also: nearly all actives have a fitted effect of over 45% in size. In a few lines: (§6)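 Continuous culture of HepG2 cells with a membrane-impermeant DNA dye; rising fluorescence marks dead cells. Compound exposure lasted up to 40 h at 37 C, with reads every 8 h from 0 h.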
A short description of experiment [17]: qHTS RealTime-Glo MT Cell Viability Assay in HepG2 cells - 32 hour (AID 1224877). Also: nearly all actives have a fitted effect of over 55% in size. The method, boiled down: as §1
Experiment [18] can be described thus: A CellTox Green Cytotoxicity Assay to monitor cytotoxicity in HepG2 cells - 24 hour (AID 1224878). Also: nearly all actives have a fitted effect of over 45% in size. In a few lines: as §6
The nature of experiment [19]: A CellTox Green Cytotoxicity Assay to monitor cytotoxicity in HepG2 cells - 40 hour (AID 1224879). Also: nearly all actives have a fitted effect of over 40% in size. The method, boiled down: as §6
Experiment [20] in a line: qHTS RealTime-Glo MT Cell Viability Assay in HEK293 cells - 0 hour (AID 1224880). In a few lines: as §5

Values without a mark were called inactive. Results filed as inconclusive are left out. Calls of active or inactive are those of the source. Unless noted, calls follow the shape of the dose curve; as a rule, active = well fitted curve in the direction sought with a large enough effect in the repeat runs; inconclusive = weak or mixed curves; inactive = no such curve, though single readings can be large; an effect the other way counts as inactive or inconclusive.
% is scaled to controls: 0 for no effect and ±100 for the full control effect.

As for `CCN(CC)CCc1nc(-c2ccccc2)no1`, the Potency entry in experiment [1], in [2], in [4], in experiment [5], in experiment [7] and in [8] was “inactive” in each case. Moreover, the Potency entry in [9], in experiment [10], in [11], in experiment [12], in experiment [13] and in experiment [15] was “inactive” in each case. Moreover, the Potency entry in experiment [16], in experiment [17], in experiment [18], in experiment [19] and in experiment [20] was “inactive” each time. Also, the outcome in experiment [3] was inactive. For the same compound, the activity change, positive = activation in experiment [6] is 0.733% [at 42.5 µM]. For the same compound, the max response in experiment [14] is 0.0849%.

For `CCc1nn(C2CCCCC2)c2cc(C3(C#N)CCC(C(=O)O)CC3)ccc12` (centres undefined), the Potency entry in experiment [1], in experiment [2], in experiment [4], in experiment [7], in experiment [8] and in experiment [9] was “inactive” throughout. Also, the Potency result in experiment [10], in [11], in experiment [12], in [13], in experiment [15] and in experiment [16] was “inactive” in each case. The Potency entry in [17], in experiment [18], in experiment [19] and in experiment [20] was “inactive” each time. In addition, in experiment [3], the compound was classed as inactive. The Potency in experiment [5] is 48.6 µM (active). Moreover, in [6], the activity change, positive = activation was -46.5%. Further, the max response in [14] was 0.457%.

Regarding `O=[N+]([O-])c1cccc(Cl)c1Cl`, the Potency result in [1], in experiment [2], in experiment [4], in [5], in [7] and in [8] was “inactive” in each case. Also, the Potency result in experiment [9], in experiment [10], in experiment [12], in experiment [13], in experiment [16] and in experiment [17] was “inactive” each time. The Potency entry in experiment [18], in experiment [19] and in experiment [20] was “inactive” each time. Further, the result in experiment [3] was inactive. The activity change, positive = activation in [6] is 2.5%. Moreover, the max response in [14] was -16.4%.

Consider `CCCCCC/C=C/C=O`, for which the Potency entry in [1], in [2], in [4], in experiment [5], in experiment [7] and in [9] was “inactive” in each case. Moreover, the Potency entry in experiment [10], in [11], in [13], in experiment [15], in experiment [16] and in experiment [17] was “inactive” throughout. The result in [3] was inactive. Further, the activity change, positive = activation in experiment [6] was 2.49%. In addition, the max response in experiment [14] is 35.7%.

As to `CC(=O)N(CC(=O)N(C)C)c1ccccc1`, the Potency entry in [1], in experiment [2], in experiment [4], in experiment [5], in experiment [7] and in experiment [9] was “inactive” each time. Also, the Potency result in [10], in experiment [11], in [13], in experiment [15], in experiment [16] and in experiment [17] was “inactive” in each case. For the same compound, the Potency result in experiment [18] and in experiment [20] was “inactive” each time. The compound was called inactive in experiment [3]. For the same compound, in experiment [6], the activity change, positive = activation was 0.995% [at 42.5 µM]. Moreover, in experiment [14], the max response is 1.18%.

For `CC(CN)CCCN` (centres undefined), the Potency result in [1], in experiment [2], in experiment [5], in experiment [7], in [8] and in experiment [9] was “inactive” each time. Also, the Potency result in experiment [10], in experiment [11], in [12], in experiment [13], in experiment [15] and in [16] was “inactive” in each case. Further, the Potency entry in [17], in experiment [18], in [19] and in experiment [20] was “inactive” throughout. Further, the compound was classed as inactive in [3]. Besides, the Potency in [4] was 0.357 µM (active). Further, in experiment [6], the activity change, positive = activation was -0.964%. In addition, the max response in experiment [14] is 1.48%.

On to `O=C(CCN1CCN2CCCC2C1)N1c2ccccc2Sc2ccc(Cl)cc21` (centres undefined), for which the activity change, negative = cytotoxicity was 1.19% [at 15.8 µM] in [1]; -4.72% [at 31.6 µM] in experiment [4]; -4.92% [at 15.8 µM] in experiment [7]; -13.3% [at 15.8 µM] in experiment [12]; -6.17% [at 15.8 µM] in experiment [20]. For the same compound, in [2], the activation (H2AX phosphorylation) was -2.77% [at 31.6 µM]. In addition, the activation in experiment [3] is -0.917% [at 15.8 µM]. Also, the activity, negative = inhibition in experiment [5] was -23.7% [at 19 µM]. In addition, the activity change, positive = activation in experiment [6] was -13.2% [at 19 µM]. For the same compound, the cytotoxicity in experiment [9] is -5.19% [at 15.8 µM]; in experiment [18], 14.6% [at 15.8 µM]. Moreover, the activity change, negative = cytotoxic is -2.23% [at 15.8 µM] in experiment [10] and -4.67% [at 15.8 µM] in experiment [17]. The values for the cytotoxicity increase in experiment [11], in experiment [16] and in experiment [19] were 2.75% [at 15.8 µM], 6.02% [at 15.8 µM] and 22.2% [at 15.8 µM], respectively. For the same compound, the viability change, negative = cytotoxic in [13] was -2.56% [at 15.8 µM]. Moreover, the max response in experiment [14] is -21.5%. Also, the activity change in [15] was 0.914% [at 15.8 µM, stronger effect = higher value].
